Experimental data published in PubChem BioAssay (Tox21).
“And” between values parts separate entries of the source, which are not always exact repeats. Equal entries are not always repeated. Results filed as inconclusive are left out. A call without a number means that no potency is given here. A structure can be active in one record and inactive in another. The source made the active and inactive calls. Unless noted, calls follow the shape of the dose curve; as a rule, active = well fitted cell-killing curve with a large enough effect in the repeat runs; inconclusive = weak or mixed curves, or effect the other way; inactive = no such curve, though single readings can be large or run the other way.

Biological target: Vitamin D3 receptor (Homo sapiens) (UniProt P11473)
Sequence (P11473 whole entry, looked up): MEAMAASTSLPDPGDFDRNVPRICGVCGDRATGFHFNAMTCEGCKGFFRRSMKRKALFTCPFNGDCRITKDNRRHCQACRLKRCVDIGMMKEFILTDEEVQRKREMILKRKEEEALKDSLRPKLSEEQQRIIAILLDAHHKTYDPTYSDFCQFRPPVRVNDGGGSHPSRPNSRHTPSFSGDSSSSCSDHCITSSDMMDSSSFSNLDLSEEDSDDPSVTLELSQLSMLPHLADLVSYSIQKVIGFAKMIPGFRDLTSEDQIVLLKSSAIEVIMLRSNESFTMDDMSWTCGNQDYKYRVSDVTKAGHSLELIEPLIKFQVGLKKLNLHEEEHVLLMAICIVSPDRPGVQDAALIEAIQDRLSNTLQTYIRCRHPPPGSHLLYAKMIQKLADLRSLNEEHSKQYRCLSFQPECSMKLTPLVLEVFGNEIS
Assay: qHTS assay to identify small molecule antagonists of the vitamin D receptor (VDR) signaling pathway (AID 743223; active = well fitted inhibition curve with a large enough effect in the signal ratio in the repeat runs, not every such curve was filed as active; the % refers to the signal ratio)
Settings: VDR-UAS-bla HEK293T, beta-lactamase FRET ratio, 16 h; series mostly up to 61 µM; activity change, negative = inhibition: at the top concentration
How it was run: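 Inhibition of agonist-driven VDR signalling is scored in VDR-bla cells: 3 nM final 1alpha,25-dihydroxyvitamin D3 plus compound, 16 h at 37C, then beta-lactamase detection by FRET substrate fluorescence after 2 h.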
In the case of c1ccc2sc(SSN3CCOCC3)nc2c1, the outcome is reported as “inactive”.
For CN(C)c1nc(N(C)C)nc(N(C)C)n1, the outcome was “inactive”.
In the case of CN(C)CCN(Cc1cccs1)c1ccccn1, the outcome is reported as “inactive”.
With CCCCC(CC)COCC1CO1 (configuration not stated) the “activity change, negative = inhibition” value was -15.3% (inactive).
For c1cc(-c2ccncc2)ccn1, the “activity change, negative = inhibition” value was -4.55% [at 78.8 µM] (inactive).
In the case of NC=O, the outcome is reported as “inactive”.
In the case of c1ccc2cc(Nc3ccc(Nc4ccc5ccccc5c4)cc3)ccc2c1, the “activity change, negative = inhibition” value is reported as 4.12% [at 78.8 µM] (inactive).
In the case of COC(C)COC(C)COC(C)CO (configuration not stated), the outcome is reported as “inactive”.
With CC(=O)CC/C=C(\C)CCC=C(C)C the “activity change, negative = inhibition” value was 3.87% (inactive).
With Nc1ncnc2nc[nH]c12 the “activity change, negative = inhibition” value was 3.35% (inactive).
For OCCO, the outcome was “inactive”.
In the case of CCCCOCCOCCO, the “activity change, negative = inhibition” value is reported as 9.54% [at 78.8 µM] (inactive).
In the case of Cc1c(C(N)=O)cc([N+](=O)[O-])cc1[N+](=O)[O-], the outcome is reported as “inactive”.
For COc1ccc(C(=O)CC(=O)c2ccc(C(C)(C)C)cc2)cc1, the outcome was “inactive”.
With CCC(C)c1ccccc1O (configuration not stated) the “activity change, negative = inhibition” value was -9.26% (inactive).
In the case of CC(=O)C1(C)CC2=C(CCCC2(C)C)CC1C (configuration not stated), the outcome is reported as “inactive”.
For CCCCc1oc2ccccc2c1C(=O)c1cc(I)c(OCCN(CC)CC)c(I)c1, the “activity change, negative = inhibition” value was -26% (inactive).
In the case of O=C(c1ccccc1)c1ccccc1O, the outcome is reported as “inactive”.
For O=CCCCC=O, the outcome was “inactive”.
For NNc1ccc(C(=O)O)cc1, the outcome was “inactive”.
In the case of O=Cc1ccccc1O, the outcome is reported as “inactive”.
For Cc1cccc(N(C)C(=S)Oc2ccc3ccccc3c2)c1, the outcome was “inactive”.
With CC(=O)O[C@]1(C(C)=O)CC[C@H]2[C@@H]3C=C(Cl)C4=CC(=O)[C@@H]5C[C@@H]5[C@]4(C)[C@H]3CC[C@@]21C the “activity change, negative = inhibition” value was -10.5% (inactive).

Tested on: not listed separately
Assay: qHTS assay to identify small molecule agonists of the vitamin D receptor (VDR) signaling pathway - cell viability counter screen (AID 743224); also: nearly all actives have a fitted effect of over 50% in size; also: potency is read from the fitted curve at half-maximal effect
Settings: VDR-bla HEK293T viability, CellTiter-Glo luminescence, 16 h; series mostly up to 62.6 µM; activity change, negative = cytotoxicity: at the top concentration
How it was run: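 VDR-bla cell line, quantitative HTS format; 16 h compound incubation (37C, 5% CO2); ATP-based CellTiter-Glo luminescence measured in the reporter assay wells.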
In the case of C#C[C@]1(O)CC[C@H]2[C@@H]3CCC4=Cc5oncc5C[C@]4(C)[C@H]3CC[C@@]21C, the Potency is reported as 54.9 µM (active) and inactive.
With c1ccc2sc(SSN3CCOCC3)nc2c1 the Potency was 19.5 µM (active) and 49 µM (active).
With Nc1ncn([C@@H]2O[C@H](CO)[C@@H](O)[C@H]2O)c(=O)n1 the Potency was “inactive”.
With CN(C)c1nc(N(C)C)nc(N(C)C)n1 the Potency was “inactive”.
For CN(C)CCN(Cc1cccs1)c1ccccn1, the Potency was “inactive”.
In the case of CC(C)(C)NC(=O)[C@H]1CC[C@H]2[C@@H]3CC[C@H]4NC(=O)C=C[C@]4(C)[C@H]3CC[C@]12C, the Potency is reported as “inactive”.
In the case of CCCCC(CC)COCC1CO1 (configuration not stated), the Potency is reported as “inactive”.
With COC(=O)Nc1nc2ccc(S(=O)c3ccccc3)cc2[nH]1 (configuration not stated) the Potency was “inactive”.
For CC(=O)Oc1ccccc1C(=O)Nc1ncc([N+](=O)[O-])s1, the Potency was 12.6 µM (active).
With c1cc(-c2ccncc2)ccn1 the Potency was “inactive”.
With OC[C@H]1O[C@@H]2O[C@H]3[C@H](O)[C@@H](O)[C@@H](O[C@H]4[C@H](O)[C@@H](O)[C@@H](O[C@H]5[C@H](O)[C@@H](O)[C@@H](O[C@H]6[C@H](O)[C@@H](O)[C@@H](O[C@H]7[C@H](O)[C@@H](O)[C@@H](O[C@H]8[C@H](O)[C@@H](O)[C@@H](O[C@H]1[C@H](O)[C@H]2O)O[C@@H]8CO)O[C@@H]7CO)O[C@@H]6CO)O[C@@H]5CO)O[C@@H]4CO)O[C@@H]3CO the “activity change, negative = cytotoxicity” value was 20% (inactive).
In the case of NC=O, the Potency is reported as “inactive”.
In the case of COC(=O)C1=C(C)NC(C)=C(C(=O)OCCN(C)Cc2ccccc2)C1c1cccc([N+](=O)[O-])c1 (configuration not stated), the Potency is reported as 54.6 µM (active).
With c1ccc2cc(Nc3ccc(Nc4ccc5ccccc5c4)cc3)ccc2c1 the Potency was “inactive”.
With O=C(Nc1ccc(Cl)cc1)Nc1ccc(Cl)c(Cl)c1 the Potency was 19.4 µM (active) and 11 µM (active).
In the case of COC(C)COC(C)COC(C)CO (configuration not stated), the Potency is reported as “inactive”.
In the case of CC(=O)CC/C=C(\C)CCC=C(C)C, the Potency is reported as “inactive”.
For Nc1ccc(Nc2ccccc2)cc1, the Potency was “inactive”.
For Nc1ncnc2nc[nH]c12, the Potency was “inactive”.
With OCCO the Potency was “inactive”.
For O=C1OC2(c3cc(Br)c(O)c(Br)c3Oc3c2cc(Br)c(O)c3Br)c2c(Cl)c(Cl)c(Cl)c(Cl)c21, the Potency was “inactive”.
With CCCCOCCOCCO the Potency was “inactive”.
With Cc1c(C(N)=O)cc([N+](=O)[O-])cc1[N+](=O)[O-] the Potency was “inactive”.
For COc1ccc(C(=O)CC(=O)c2ccc(C(C)(C)C)cc2)cc1, the “activity change, negative = cytotoxicity” value was -1.24% (inactive).
For CCC(C)c1ccccc1O (configuration not stated), the Potency was “inactive”.
For Nc1ccccc1N, the “activity change, negative = cytotoxicity” value was 8.65% [at 81.1 µM] (inactive).
In the case of CC(=O)C1(C)CC2=C(CCCC2(C)C)CC1C (configuration not stated), the Potency is reported as “inactive”.
For OC1CCCCCCCCCCC1, the Potency was “inactive”.
With CCCCc1oc2ccccc2c1C(=O)c1cc(I)c(OCCN(CC)CC)c(I)c1 the Potency was 15.6 µM (active) and 26.6 µM (active).
In the case of Cc1c(OCC(F)(F)F)ccnc1CS(=O)c1nc2ccccc2[nH]1 (configuration not stated), the Potency is reported as “inactive”.
In the case of O=C(c1ccccc1)c1ccccc1O, the Potency is reported as “inactive”.
With O=CCCCC=O the Potency was “inactive”.
With NNc1ccc(C(=O)O)cc1 the Potency was “inactive”.
In the case of O=Cc1ccccc1O, the Potency is reported as “inactive”.
With Cc1cccc(N(C)C(=S)Oc2ccc3ccccc3c2)c1 the Potency was “inactive”.
With Cc1cc2nc3c(=O)[nH]c(=O)nc-3n(C[C@H](O)[C@H](O)[C@H](O)CO)c2cc1C the Potency was “inactive”.
For COc1cccc2c1C(=O)c1c(O)c3c(c(O)c1C2=O)C[C@@](O)(C(=O)CO)C[C@@H]3O[C@H]1C[C@H](N)[C@H](O)[C@H](C)O1, the Potency was “inactive”.
In the case of CN(C)C(=N)N=C(N)N, the “activity change, negative = cytotoxicity” value is reported as -3.47% (inactive).
In the case of CC(=O)O[C@]1(C(C)=O)CC[C@H]2[C@@H]3C=C(Cl)C4=CC(=O)[C@@H]5C[C@@H]5[C@]4(C)[C@H]3CC[C@@]21C, the Potency is reported as 48.9 µM (active) and inactive.
